From PubChem BioAssay AID1259240 (Keith Lab, Institute of Cancer Science, University of …, 2017)

Assay: modulation of TERT promoter-driven luciferase – cell-based, luciferase reporter, human, primary screen (AID 1259240)
Conditions: A2780 TERT promoter luciferase reporter, 16 h; at 20 µM, fold versus average of vehicle-only wells; in the data active means fold change mostly below about -2 (no sharp cut-off); inactive means mostly above about -1.8

Fold change, inactive:
Cn1c(=O)[nH]c(=O)c2c1nc(NCCCO)n2Cc1ccccc1Cl -1.16, CCN(CC)C(=O)C1=C(C)Nc2nc3ccccc3n2C1c1ccncc1 (stereo unspecified) -1.02, Cc1ccn2c(NC(=O)C(C)C)c(-c3ccc(F)cc3)nc2c1 -1.4, CCOC(=O)C1CCCN(c2c(NCCCN3CCN(C)CC3)c(=O)c2=O)C1 (stereo unspecified) -1.03, COc1cc2c(=O)c(S(=O)(=O)c3ccccc3)cn(Cc3ccccc3Cl)c2cc1OC -1.09, Cc1cccc(-c2nc3s/c(=C4\C(=O)N(C)c5ccccc54)c(=O)n3n2)c1 -1.34, Cc1cc(NC(=O)CSc2ncnc3ccccc23)no1 1.35, Cc1ccc2c(C)nc(NC3=NCN(CCN4CCOCC4)CN3)nc2c1 1.05, Cc1c(/C=C2/SC(=S)N(CC(=O)O)C2=O)c2ccccc2n1C 1.33, O=C(CN1C(=O)COc2ccc(S(=O)(=O)N3CCCC3)cc21)NCCCN1CCOCC1 -1.17, COCC(=O)N1N=C(c2ccc(NS(C)(=O)=O)cc2)CC1c1ccco1 (stereo unspecified) 1.02, CN(C)CCNC(=O)C(=O)Nc1ccc2nc3n(c(=O)c2c1)CCCCC3 1.06, COc1cc(Cl)cc(OC)c1NC(=O)Nc1ccc2snnc2c1 -1.47, COc1ccccc1Nc1nc(N)nc(CSc2ncccn2)n1 -1.15, O=C(O)CN1C(=O)/C(=C\c2ccc(-c3ccccc3)o2)SC1=S -1.88, CCOC(=O)N1CCC(Nc2c(N3CCN(c4ccc(C(C)=O)cc4)CC3)c(=O)c2=O)CC1 -1.1
